Test results as given in PubChem BioAssay AID493131 (Broad Institute, 2011).
In all, about 340,000 compounds went through this assay and about 3,300 (0.97%) were called active.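 The calls were made as follows: active = mean activation above about 17%, with every replicate also reaching it (limit read from the data, passing the limit was not always enough); inconclusive = only one of the two conditions met; inactive = the rest.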 The entries come from a sample that favours actives as a whole.

target: Protein FosB (Mus musculus) (UniProt P13346); assay: activators of delta FosB homodimer, primary screen, biochemical, fluorescence polarization, TAMRA-CDK5 oligo, single point (AID 493131); conditions: purified delta FosB, at 25 µM, hits give high values, percent of positive-control signal above neutral wells;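 also: fluorescence polarization rise as delta FosB binds a TAMRA Cdk5 AP-1 oligo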
Sequence (P13346 whole entry, looked up): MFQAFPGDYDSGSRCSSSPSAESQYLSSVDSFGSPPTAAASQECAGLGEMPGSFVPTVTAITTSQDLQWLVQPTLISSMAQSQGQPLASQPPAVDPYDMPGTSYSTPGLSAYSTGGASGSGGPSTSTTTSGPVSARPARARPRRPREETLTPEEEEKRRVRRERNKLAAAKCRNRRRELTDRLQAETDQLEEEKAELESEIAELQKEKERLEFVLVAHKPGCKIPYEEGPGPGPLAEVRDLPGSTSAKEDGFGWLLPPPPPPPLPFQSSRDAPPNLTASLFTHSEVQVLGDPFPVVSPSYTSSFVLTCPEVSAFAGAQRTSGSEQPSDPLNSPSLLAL

| Structure (SMILES) | activation |
| --- | --- |
| O=C(N/N=C/c1ccco1)c1csc2c1CCCC2 | 2.38% (inactive) |
| CC(C)Cn1c(N)c(C(=O)COC(=O)CN2C(=O)C3CC=CCC3C2=O)c(=O)n(C)c1=O (centres undefined) | -11.5% (inactive) |
| CCOC(=O)c1ccc(NC(=O)C2CC(=O)Nc3nc4ccccc4n32)cc1 (centres undefined) | 7.67% (inactive) |
| O=C(NCc1ccco1)c1ccc(Cn2c(=O)c3sccc3n(Cc3ccc(F)cc3)c2=O)cc1 | -6.02% (inactive) |
| COc1ccc(CNC(=O)c2ccc3oc(C(C)C)nc3c2)cc1 | -6.34% (inactive) |
| CCOc1ccc(S(=O)(=O)NCCC(=O)NCC(C)(C)N2CCOCC2)cc1 | -1.62% (inactive) |
| O=C(Nc1ccccc1C(F)(F)F)c1cc(-c2ccc(O)cc2)on1 | 0.0145% (inactive) |
| CCN(CC)CCCNC(=S)N(CCO)Cc1cc2cc3c(cc2[nH]c1=O)OCO3 | -3.62% (inactive) |
| COc1ccc2c(c1)c(=O)c(C(=O)c1ccc(Cl)cc1)cn2CC(=O)Nc1ccc(F)cc1 | 101% (active) |
| Cc1c(C(=O)NCCN2CCOCC2)sc2nc(-c3ccc(F)cc3)cn12 | -10.6% (inactive) |
| Nc1nnc(SCC(=O)OCc2ccc(Cl)c(Cl)c2)s1 | -5.37% (inactive) |
| Cc1sc2ncnc(N3CCC(C(=O)NNC(=O)c4ccc(F)cc4)CC3)c2c1C | -4.25% (inactive) |
| Cc1sc2nc(COC(=O)C(NC(=O)c3ccc(Cl)cc3Cl)C(C)C)[nH]c(=O)c2c1C (centres undefined) | -6.82% (inactive) |
| O=C1/C(=C/c2coc3ccc(O)cc3c2=O)SC(=S)N1c1ccccc1 | 45.3% (active) |
| COc1cc(CNCc2ccc(OC)c3ccccc23)cc(OC)c1OC | -10.2% (inactive) |
| CCc1ccc2nc(N(CCCN(C)C)C(=O)c3ccc4c(c3)OCCO4)sc2c1 | -10.5% (inactive) |
| CCCc1cc(=O)[nH]c(SCC(=O)Nc2sc3c(c2C#N)CCCC3)n1 | -10.9% (inactive) |
| COC(=O)c1ccc2ccccc2c1OC1OC(CO)C(O)C(O)C1NC(C)=O (centres undefined) | -0.206% (inactive) |
| CCN(C(=O)COC(=O)c1ccc(COc2ccc3c(C)cc(=O)oc3c2)cc1)C1CCS(=O)(=O)C1 (centres undefined) | 2.03% (inactive) |
| Cc1onc(-c2ccccc2Cl)c1C(=O)N(Cc1ccc(N(C)C)cc1)C(C)C | -12.7% (inactive) |
| Cc1ccc(NC(=O)Nc2ccccc2)c(Br)c1 | -6.25% (inactive) |
| CCN(CC(=O)NCc1ccc(F)cc1)S(=O)(=O)c1ccc(Cl)s1 | 6.54% (inactive) |
| COc1ccc(S(=O)(=O)NCCOc2ccccc2)cc1F | 7.41% (inactive) |

| Structure (SMILES) | activation |
| --- | --- |
| c1ccc(CN2CCC(N=C3NN=C(c4ccc5c(c4)OCCO5)CS3)CC2)cc1 | 18.3% (active) |
| Cc1ccsc1C(=O)NNC(=O)COc1ccc(Br)cc1 | -0.652% (inactive) |
| Cc1c(C#N)c2ncn(CC#N)c(=O)c2n1-c1ccccc1 | -7.05% (inactive) |
| COc1ccc(OC)c(S(=O)(=O)Nc2c(C)nn(C)c2C)c1 | 1.81% (inactive) |
| COc1ccc(C(=O)Nc2cc(C)c(NC(=O)c3ccccc3OC)cn2)cc1 | -13.9% (inactive) |
| CC(=O)Nc1ccc(C(=O)CSc2nnc(Cc3ccccc3)o2)cc1 | 32.2% (active) |
| CNc1nc(Nc2ccc(C)c(Cl)c2)nc(N)c1[N+](=O)[O-] | 60.7% (active) |
| Nc1cc(=O)n(Cc2ccccc2)c(=O)n1Cc1ccccc1 | -1.18% (inactive) |
| C=CCn1c(=O)n(C)c2c(=O)n(C)c(=O)n(C)c21 | -1.42% (inactive) |
| COc1ccc(CCNC(=O)C2CCCN2C(=O)Nc2ccccc2)cc1OC (centres undefined) | 1.24% (inactive) |
| O=C(Nc1ccc(N2CCCC2=O)cc1)c1cncc(Br)c1 | -1.59% (inactive) |
| COc1ccc(Br)cc1C(=O)NC(=S)Nc1cc(-c2nc3ccccc3[nH]2)ccc1C | 30.2% (active) |
| COc1ccccc1OCC(=O)Nc1ccccc1C(=O)NC1CC1 | -0.401% (inactive) |
| C/C=C(\C)C(=O)N1CC2(CC(c3cccc(NC(=O)CCCCC)c3)=NO2)C[C@@H]1C(N)=O (some centres undefined) | -1.2% (inactive) |
| Cc1cc(C)cc(NC(=O)CN2C(=O)c3ccccc3C2=O)c1 | 3.94% (inactive) |
| O=C(NN=Cc1ccccc1O)NN=Cc1ccccc1O | 8.66% (inactive) |
| O=C(N/N=C/c1cccc(O)c1)c1cc2c(ccc3ccccc32)o1 | 36.7% (active) |
| Nc1ccccc1/C=N\N=C/c1ccccc1N | 1.65% (inactive) |
| CCCc1nc2c([nH]1)C(c1cccnc1)C(C#N)=C(N)O2 (centres undefined) | -0.0522% (inactive) |
| CC1(C)Oc2ccc(C(=O)N3CCOCC3)cc2N(CC(=O)Nc2ccccc2)C1=O | -4.29% (inactive) |
| Cc1ccc(NC(=O)CN2CCc3ccccc3C2)cc1C | -4.61% (inactive) |
| CCN1CCN(c2cc3nc(C)n(Cc4ccccc4)c(=O)c3cc2NC(=O)c2ccccc2F)CC1 | 27.5% (active) |
| O=C(Nc1ccc(S(=O)(=O)N2CCOCC2)cc1)C1CCN(S(=O)(=O)c2ccc(Cl)cc2)CC1 | -7.05% (inactive) |

| Structure (SMILES) | activation |
| --- | --- |
| CCOC(=O)C1=C(C)N(C[C@@H]2CC[C@@H](Cc3ccc(-c4ccccc4)cc3)O2)C(=O)NC1c1ccc([N+](=O)[O-])cc1 (some centres undefined) | -9.34% (inactive) |
| COC(=O)c1cc(C(=O)N(Cc2ccccc2)c2ccccn2)cc([N+](=O)[O-])c1 | -5.79% (inactive) |
| C#CCOCCOCCOCCNc1nc(N2CCN(C(=O)[C@H](Cc3ccc(O)cc3)n3cc(C(N)CC(C)C)nn3)CC2)nc(N2CCN(C(=O)[C@H](CCC(=O)O)n3cc(C(N)[C@H](C)CC)nn3)CC2)n1 (some centres undefined) | 2.04% (inactive) |
| Cc1cccc(CSc2nc3c(c(=O)n2C)SCC3)c1 | -8.87% (inactive) |
| O=C(NC1CCCCC1)n1c(=O)oc2cc(S(=O)(=O)N3CCCCC3)ccc21 | 3.88% (inactive) |
| CCOc1ccc(NC(=O)CSc2ncnc3c2sc2ccccc23)cc1 | -0.561% (inactive) |
| COc1cccc(NC(=O)CN(C)C(=O)Cc2ccc(Cl)cc2Cl)c1 | -4.55% (inactive) |
| O=C(CSc1nnc(Cn2cnc3ccccc32)o1)c1ccccc1 | -10.9% (inactive) |
| O=C(Cc1csc(Nc2nc(=S)[nH]c3ccccc23)n1)NCCCN1CCN(c2cccc(Cl)c2)CC1 | 34.1% (active) |
| O=c1c2ccccc2oc2nc(C3CCCCC3)n(Cc3ccco3)c(=O)c12 | 34% (active) |
| CCCCC(c1nnnn1CS(=O)(=O)c1ccc(C)cc1)N1CCC(C(N)=O)CC1 (centres undefined) | -1.34% (inactive) |
| Brc1ccccc1C1Nc2cccc3cccc(c23)N1 | -8.49% (inactive) |
| Cc1sc2nc(CSCC(=O)Nc3c(Cl)cccc3Cl)[nH]c(=O)c2c1C | 32.5% (active) |
| O=C(CN1CCN(c2ccc(Cl)cc2)CC1)c1ccccc1 | 1.64% (inactive) |
| COc1ccc2nc(/N=C(\N)NC(=O)Nc3ccccc3)nc(C)c2c1 | 52.1% (active) |
| O=C(Nc1ccc(S(=O)(=O)N2CCc3ccccc3C2)cc1)c1ccccc1 | 25.5% (active) |
| CCn1cc(C(=O)OCC(=O)Nc2cccc(C)c2)c(=O)c2ccc(C)nc21 | -9.83% (inactive) |
| Clc1ccc(-n2nnnc2-c2cnc(-c3ccccn3)nc2-c2cccs2)cc1 | -8.45% (inactive) |
| Cc1ccc(C(=O)NNc2ncnc3ccccc23)cc1 | -2.14% (inactive) |
| COc1ccc(NC(=O)CCC(=O)N2CCN(S(=O)(=O)c3ccc(C)cc3)CC2)c(OC)c1 | -2.45% (inactive) |
| CCN1/C(=C\c2ccc3ccccc3[n+]2CC)Sc2cc(C)ccc21 | 54.5% (active) |
| COc1cccc(OCc2cc(/C=N/NC(=O)c3nc(Cl)c(Cl)c(N)c3Cl)ccc2OC)c1 | 59.2% (active) |
| COc1cc(/C=C/C(=O)Nc2ccc(OC)c(S(=O)(=O)N3CCOCC3)c2)ccc1OCC#N | -6.09% (inactive) |

| Structure (SMILES) | activation |
| --- | --- |
| CS(=O)(=O)N1CCN=C1SCc1ccc(F)cc1 | 1.39% (inactive) |
| Nc1nonc1-n1nnc(C(=O)N/N=C/C2CCCCC2)c1-c1ccccc1 | -11.3% (inactive) |
| CCSc1ccccc1C(=O)Nc1ccc2c(c1)OCO2 | 0.935% (inactive) |
| CC(C)C[C@H]1CN([C@@H](CC(C)C)CN2CCC[C@@H]2CN2C(=O)C(=O)NC[C@@H]2Cc2ccccc2)C(=O)C(=O)N1CCc1ccccc1 | -16% (inactive) |
| NC(N)=Nc1nc2ccc(Br)cc2c(=O)[nH]1 | 42.4% (active) |
| CC(C)(C)NC(=O)c1cccc(NC(=O)Cc2ccc(Br)cc2)c1 | -8.13% (inactive) |
| CSc1ncccc1C(=O)Nc1ccc2c(c1)OCO2 | -5.35% (inactive) |
| CCCCC(NS(=O)(=O)c1ccc(C)cc1)C(=O)Oc1ccc2c3c(c(=O)oc2c1)CCC3 (centres undefined) | -11.5% (inactive) |
| CN(C)NC(=O)C(NC(=O)c1ccc(N)cc1)C12CC3CC(CC(C3)C1)C2 (centres undefined) | -3.81% (inactive) |
| COC(=O)CN1C(=O)N/C(=C/c2ccc(OC)c(C)c2OC)C1=O | -0.812% (inactive) |
| COc1cccc(CNC(=O)c2nnn(CC(=O)Nc3cc(Cl)ccc3C)c2N)c1 | 70.5% (active) |
| C[N+](C)(CCCCCC[N+](C)(C)CCCN1C(=O)c2cccc3cccc(c23)C1=O)CCCN1C(=O)c2cccc3cccc(c23)C1=O | 85% (active) |
| CCOc1ccc2c(=O)c(-c3ccc4c(c3)OCCCO4)c(C)oc2c1 | 5.27% (inactive) |
| Cc1ccc(C)c(S(=O)(=O)N(C)c2ccc(OC(=O)C3CCN(C(=O)c4ccc(F)cc4)CC3)cc2)c1 | -7.71% (inactive) |
| CC(=NC1CCN(Cc2ccccc2)CC1)c1c(O)[nH]c(=O)[nH]c1=O | 6.14% (inactive) |
| COC(=O)c1ccc(CNC(=O)c2ccc3oc(C(C)C)nc3c2)cc1 | -7.42% (inactive) |
| O=C(NC1CCCC1)C(c1ccc(Cl)cc1)N(C(=O)c1csnn1)C1CC1 (centres undefined) | -6.23% (inactive) |
| C/C(=N\NC(=O)c1ccccc1F)c1ccccn1 | -8.45% (inactive) |
| CCCCC1N2CC3([N+](=O)[O-])CN1CC([N+](=O)[O-])(C2)C3(C)C (centres undefined) | 0.0626% (inactive) |
| COc1ccccc1-n1c(=S)[nH]c2c(sc(=S)n2-c2ccc(C)cc2C)c1=O | -9.95% (inactive) |
